Laboratory results published in the supplement of paper PMC3616981.
± gives the standard deviation of the averaged measurements.

Assays:
[1] = compound: CC(C)c1cccc(C(C)C)c1N1C(=O)c2ccc(O)cc2C1=O; test: reporter fold induction vs vehicle; higher = higher reporter activity
In short: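 Multiplexed cellular biosensor reporter system with cis response-element and trans nuclear-receptor transcription factor reporter constructs (48 cis, 25 trans) and homogeneous detection, tested in ToxCast Phase II at 8 concentrations (0.091–200 µM). Reporter activity is given as fold induction relative to vehicle control. Replicates were averaged where present.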

[2] = compound: CC(C)c1cccc(C(C)C)c1N1C(=O)c2ccc(O)cc2C1=O; test: BioMAP readout fold decrease vs vehicle (vehicle/treated); higher = stronger decrease of the readout vs vehicle (values <1 mean increase)
Procedure: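 BioSeek BioMAP human primary cell (co-)culture systems (3C, 4H, LPS, SAg, BE3C, CASM3C, hDFCGF, KF3CT) treated with 5HPP-33 at 1.48, 4.44, 13.3 and 40 µM. Read-outs are protein levels by ELISA, proliferation and SRB total protein. Duplicate rows per assay are averaged as replicates. Tested in ToxCast Phase II for this study; exposure time not stated.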
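Wherever BioMAP readout fold decrease vs vehicle (vehicle/treated) is given: Co-cultures of keratinocytes, bronchial epithelial and smooth muscle cells, fibroblasts, HUVECs and PBMCs under stimuli like LPS, TNF-α, IFN-γ, IL-1β, TGF-β or EGF, SRB reflecting cytotoxicity.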

Target | reporter fold induction ([1]; 0.091 µM) | reporter fold induction ([1]; 0.274 µM) | reporter fold induction ([1]; 0.823 µM) | reporter fold induction ([1]; 2.469 µM) | reporter fold induction ([1]; 7.407 µM) | reporter fold induction ([1]; 22.22 µM) | reporter fold induction ([1]; 66.67 µM) | reporter fold induction ([1]; 200 µM) | BioMAP readout fold decrease ([2]; 1.48 µM) | BioMAP readout fold decrease ([2]; 4.44 µM) | BioMAP readout fold decrease ([2]; 13.3 µM) | BioMAP readout fold decrease ([2]; 40 µM)
IR1_CIS | 1.07 | 0.953 | 1.02 | 1.01 | 1.08 | 0.864 | 0.788 | 0.644 |  |  |  | 
HNF4a_TRANS | 1.1 | 1.42 | 0.883 | 1.11 | 1.1 | 1.07 | 0.715 | 0.473 |  |  |  | 
HIF1a_CIS | 1.04 | 1.07 | 1.03 | 1.03 | 1.07 | 1.22 | 0.927 | 1.08 |  |  |  | 
TAL_CIS | 1.06 | 0.981 | 1.01 | 0.98 | 1.11 | 1.09 | 1 | 1.28 |  |  |  | 
PPARg_TRANS | 1.01 | 1.06 | 0.946 | 0.881 | 1.19 | 1.53 | 1.62 | 1.47 |  |  |  | 
M_06_TRANS | 0.964 | 1.01 | 0.995 | 1.01 | 1.01 | 1 | 0.996 | 0.992 |  |  |  | 
FoxO_CIS | 1.07 | 1.02 | 0.985 | 0.99 | 1.03 | 0.938 | 0.872 | 1.07 |  |  |  | 
AP_2_CIS | 1.04 | 1 | 1 | 1.05 | 1.01 | 0.908 | 0.965 | 0.898 |  |  |  | 
RORg_TRANS | 1.15 | 1.17 | 1.17 | 1.35 | 1.43 | 0.891 | 0.575 | 0.332 |  |  |  | 
Myc_CIS | 1.01 | 1.03 | 0.99 | 0.982 | 1.09 | 1.04 | 1.05 | 2.33 |  |  |  | 
CRE_CIS | 1.08 | 1.03 | 1.01 | 0.951 | 1.11 | 1.17 | 2.03 | 3.21 |  |  |  | 
ERa_TRANS | 1.72 | 2.62 | 4.32 | 5.19 | 4.48 | 4.97 | 2.96 | 1.06 |  |  |  | 
ERRa_TRANS | 1.21 | 0.853 | 1.02 | 1.39 | 1.37 | 0.823 | 0.836 | 0.339 |  |  |  | 
PPARd_TRANS | 1.05 | 0.856 | 0.9 | 1.11 | 0.953 | 1.14 | 1.27 | 1.45 |  |  |  | 
PXR_TRANS | 1.15 | 2.07 | 3.25 | 4.39 | 3.39 | 3.71 | 3.61 | 1.33 |  |  |  | 
M_61_CIS | 0.997 | 0.997 | 1.01 | 0.995 | 1.02 | 1.02 | 0.98 | 1.09 |  |  |  | 
CAR_TRANS | 1.1 | 0.946 | 0.997 | 0.985 | 0.814 | 0.835 | 0.84 | 0.343 |  |  |  | 
STAT3_CIS | 1.05 | 1 | 0.995 | 0.975 | 0.977 | 1.15 | 1.02 | 0.913 |  |  |  | 
SREBP_CIS | 1.04 | 0.954 | 1.01 | 0.996 | 1.05 | 0.976 | 1.16 | 1.49 |  |  |  | 
AP_1_CIS | 1.01 | 0.867 | 0.986 | 0.984 | 1.2 | 1.44 | 1.7 | 0.71 |  |  |  | 
DR4_LXR_CIS | 1.02 | 0.906 | 1 | 1.02 | 0.88 | 0.462 | 0.424 | 0.478 |  |  |  | 
hDFCGF_IP10 |  |  |  |  |  |  |  |  | 1.1 ± 0.1 | 1.073 ± 0.0033 | 1.33 ± 0.037 | 5.47 ± 0.25
LXRa_TRANS | 0.858 | 0.611 | 1 | 0.742 | 0.814 | 0.638 | 0.979 | 0.718 |  |  |  | 
BE3C_hLADR |  |  |  |  |  |  |  |  | 0.985 ± 0.037 | 1.17 ± 0.015 | 1.72 ± 0.043 | 2.97 ± 0.053
hDFCGF_EGFR |  |  |  |  |  |  |  |  | 1.0619 ± 0.00028 | 1.02 ± 0.028 | 1.19 ± 0.025 | 1.291 ± 0.0087
CASM3C_Proliferation |  |  |  |  |  |  |  |  | 1.11 ± 0.024 | 1.58 ± 0.054 | 1.2 ± 0.23 | 2.76 ± 0.16

Target | reporter fold induction ([1]; 0.091 µM) | reporter fold induction ([1]; 0.274 µM) | reporter fold induction ([1]; 0.823 µM) | reporter fold induction ([1]; 2.469 µM) | reporter fold induction ([1]; 7.407 µM) | reporter fold induction ([1]; 22.22 µM) | reporter fold induction ([1]; 66.67 µM) | reporter fold induction ([1]; 200 µM) | BioMAP readout fold decrease ([2]; 1.48 µM) | BioMAP readout fold decrease ([2]; 4.44 µM) | BioMAP readout fold decrease ([2]; 13.3 µM) | BioMAP readout fold decrease ([2]; 40 µM)
M_32_TRANS | 1.03 | 0.997 | 1.07 | 1.09 | 1.08 | 1.08 | 0.964 | 1 |  |  |  | 
KF3CT_IP10 |  |  |  |  |  |  |  |  | 0.9935 ± 0.0028 | 1.06 ± 0.035 | 1.39 ± 0.016 | 7.16 ± 0.78
CASM3C_SRB |  |  |  |  |  |  |  |  | 1.022 ± 0.0094 | 1.1 ± 0.012 | 1.07 ± 0.023 | 1.41 ± 0.047
SAg_PBMCCytotoxicity |  |  |  |  |  |  |  |  | 0.998 ± 0.065 | 1.01 ± 0.078 | 0.879 ± 0.028 | 0.894 ± 0.028
hDFCGF_MCSF |  |  |  |  |  |  |  |  | 1.03 ± 0.01 | 0.98 ± 0.05 | 1.21 ± 0.024 | 2.01 ± 0.16
3C_MIG |  |  |  |  |  |  |  |  | 1.004 ± 0.0083 | 1.01 ± 0.0047 | 1 ± 0.012 | 1.09 ± 0.016
3C_uPAR |  |  |  |  |  |  |  |  | 1.13 ± 0.03 | 1.15 ± 0.053 | 1.43 ± 0.1 | 2.6 ± 0.15
LPS_MCP1 |  |  |  |  |  |  |  |  | 1.03 ± 0.028 | 1.01 ± 0.012 | 1.02 ± 0.016 | 2.69 ± 0.19
3C_ICAM1 |  |  |  |  |  |  |  |  | 1.05 ± 0.025 | 1.05 ± 0.019 | 1.02 ± 0.013 | 1.08 ± 0.087
CASM3C_MCP1 |  |  |  |  |  |  |  |  | 1.07 ± 0.045 | 1.137 ± 0.0029 | 1 ± 0.016 | 0.9734 ± 0.002
LPS_IL1a |  |  |  |  |  |  |  |  | 0.781 ± 0.039 | 0.8356 ± 0.0034 | 0.965 ± 0.057 | 1.56 ± 0.039
BE3C_TGFb1 |  |  |  |  |  |  |  |  | 1.05 ± 0.079 | 1.09 ± 0.061 | 1.117 ± 0.0036 | 1.32 ± 0.1
SAg_Proliferation |  |  |  |  |  |  |  |  | 1.22 ± 0.15 | 1.7 ± 0.1 | 1.76 ± 0.053 | 10.3 ± 0.41
M_32_CIS | 1.02 | 0.981 | 1 | 1.02 | 0.972 | 0.978 | 1.12 | 1.02 |  |  |  | 
4H_uPAR |  |  |  |  |  |  |  |  | 1.2 ± 0.045 | 1.3 ± 0.038 | 1.361 ± 0.0024 | 2.33 ± 0.26
hDFCGF_SRB |  |  |  |  |  |  |  |  | 1 ± 0.034 | 0.959 ± 0.0096 | 1.19 ± 0.017 | 2.06 ± 0.21
BE3C_uPAR |  |  |  |  |  |  |  |  | 1.02 ± 0.013 | 1.0603 ± 0.00083 | 1.1 ± 0.012 | 1.26 ± 0.022
KF3CT_ICAM1 |  |  |  |  |  |  |  |  | 0.999 ± 0.092 | 1.03 ± 0.037 | 0.9245 ± 0.0078 | 1.08 ± 0.062
CASM3C_LDLR |  |  |  |  |  |  |  |  | 1.1 ± 0.017 | 1.188 ± 0.002 | 0.969 ± 0.038 | 2.21 ± 0.034
BRE_CIS | 0.993 | 0.878 | 1.14 | 0.967 | 0.938 | 0.934 | 3.36 | 1.05 |  |  |  | 
SAg_CD40 |  |  |  |  |  |  |  |  | 1.164 ± 0.003 | 1.39 ± 0.092 | 1.94 ± 0.027 | 5.89 ± 0.36
HNF6_CIS | 0.992 | 0.941 | 0.978 | 0.981 | 0.982 | 0.952 | 0.932 | 0.692 |  |  |  | 
4H_SRB |  |  |  |  |  |  |  |  | 1.05 ± 0.014 | 1.12 ± 0.016 | 1.25 ± 0.031 | 1.44 ± 0.041
NRF1_CIS | 1.01 | 0.997 | 1.04 | 1.01 | 0.978 | 0.868 | 1.02 | 1.44 |  |  |  | 
BE3C_IP10 |  |  |  |  |  |  |  |  | 1.1 ± 0.12 | 1.15 ± 0.0028 | 1.65 ± 0.029 | 3.38 ± 0.11
3C_Eselectin |  |  |  |  |  |  |  |  | 1.04 ± 0.051 | 1.056 ± 0.0015 | 0.99 ± 0.023 | 1.39 ± 0.034
